Results filed as inconclusive are left out. The source made the active and inactive calls. Unless noted, the call rests on the fitted dose curve; in most records, active means well fitted curve in the direction sought with a large enough effect in the repeat runs; inconclusive means weak or mixed curves; inactive means no such curve, though single readings can be large; an effect the other way counts as inactive or inconclusive.
Legend:
[1] = qHTS assay to identify small molecule antagonists of the estrogen related receptor signaling pathway with the pleiotropic PPARgamma coactivator (PGC) from Tox21 10K library - cell viability counter screen (AID 1224840; active means well fitted cell-killing curve with a large enough effect in the repeat runs, not every such curve was filed as active; further: nearly all actives have a fitted effect of over 40% in size)
Procedure, shortened: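 Here the PGC/ERR cells serve as a cytotoxicity control: they are exposed to compounds for 17.5 hours at 37 C, and live-cell signal is quantified using CellTiter-Fluor fluorescence.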

[2] = molecular target: Thyrotropin receptor (Homo sapiens) (UniProt P16473); experiment: qHTS assay to identify small molecule agonists of the thyroid stimulating hormone receptor (TSHR) signaling pathway (AID 1224843; calls by dose curve; further: nearly all actives have a fitted effect of over 45% in size)
Procedure, shortened: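 TSHR-expressing HEK293 cells (800 per well) were exposed to compounds for 30 min at room temperature. cAMP was then detected by HTRF competition with cAMP-d2 and anti-cAMP cryptate, read after 1 h at room temperature. Fifteen concentrations, triplicate.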

[3] = qHTS assay to identify small molecule agonists of the hypoxia (HIF-1) signaling pathway - cell viability counter screen (AID 1224844; calls by dose curve; further: nearly all actives have a fitted effect of over 50% in size)
Procedure, shortened: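 Multiplexed with the HRE beta-lactamase assay, this viability read used CellTiter-Glo luminescence (30 min, RT) on HRE-bla ME-180 cells treated 17 hrs with compounds in 0.5% dialyzed FBS medium.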

[4] = qHTS assay to identify small molecule agonists of H2AX (AID 1224845; active means well fitted activation curve with a large enough effect in the signal ratio in the repeat runs, not every such curve was filed as active; the % refers to the signal ratio)
Procedure, shortened: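 Wild-type CHO-K1 cells plated overnight, then exposed 3 hr at 37C to compounds at 15 concentrations (0.76% DMSO). Lysed, then HTRF anti-pH2AX(S139)-cryptate/anti-H2AX-d2 detection after 24 hr at room temperature; emissions 665 and 620 nm.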

[5] = qHTS assay to identify small molecule agonists of the hypoxia (HIF-1) signaling pathway (AID 1224846; active means well fitted activation curve with a large enough effect in the signal ratio in the repeat runs, not every such curve was filed as active; the % refers to the signal ratio)
Procedure, shortened: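 Hypoxia-pathway activation was scored as increased beta-lactamase from an HRE-controlled reporter in ME-180 cells; plated at 2,000 cells per well with 0.5% dialyzed FBS, they were exposed 17 hrs to compounds and then given CCF4-AM.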

[6] = qHTS assay to identify small molecule agonists of H2AX - cell viability counter screen (AID 1224847; calls by dose curve; further: top concentration of the series differs between compounds; nearly all actives have a fitted effect of over 30% in size)
Procedure, shortened: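 Read-out: CellTiter-Glo luminescence, 30 min RT. Cells: wild-type CHO-K1, 1000/well, 10% FBS, plated overnight at 37C. Treatment: 15 concentrations, 3 hr, 37C, 0.76% DMSO.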

[7] = qHTS RealTime-Glo MT Cell Viability Assay in HEK293 cells - 32 hour (AID 1224868); further: top concentration of the series differs between compounds; nearly all actives have a fitted effect of over 50% in size
Procedure, shortened: (§1)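 Reads taken at 0, 8, 16, 24, 32 and 40 h from the same wells. HEK293 cells (600/well) carried RealTime-Glo reagents from seeding, with compound added after a 5 h settle at 37 C.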

[8] = A CellTox Green Cytotoxicity Assay to monitor cytotoxicity in HEK293 cells - 0 hour (AID 1224869); further: nearly all actives have a fitted effect of over 50% in size
Procedure, shortened: (§2)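 Seeding of HEK293 cells together with cytotoxicity dye preceded a 5 h incubation at 37 C/5% CO2. Test compounds in DMSO were then added and fluorescence monitored across 40 h.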

[9] = qHTS RealTime-Glo MT Cell Viability Assay in HepG2 cells - 40 hour (AID 1224870); further: nearly all actives have a fitted effect of over 50% in size
Procedure, shortened: (§3)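 HepG2 cells mixed with RealTime-Glo MT reagents (NanoLuc plus cell-permeant prosubstrate) were seeded at 600 cells/well, incubated 5 h at 37 C/5% CO2, then pinned with compounds in DMSO; nonlytic luminescence tracked viability during 40 h treatment.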

[10] = A CellTox Green Cytotoxicity Assay to monitor cytotoxicity in HEK293 cells - 40 hour (AID 1224871); further: nearly all actives have a fitted effect of over 45% in size
Procedure, shortened: as §2

[11] = qHTS RealTime-Glo MT Cell Viability Assay in HEK293 cells - 16 hour (AID 1224872)
Procedure, shortened: as §1

[12] = qHTS RealTime-Glo MT Cell Viability Assay in HepG2 cells - 8 hour (AID 1224873); further: nearly all actives have a fitted effect of over 55% in size
Procedure, shortened: as §3

[13] = qHTS RealTime-Glo MT Cell Viability Assay in HEK293 cells - 40 hour (AID 1224874); conditions: RealTime-Glo luminescence; max response: stronger effect = lower value; further: nearly all actives have a fitted effect of over 50% in size
Procedure, shortened: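 Tox21 screen in HEK293 using RealTime-Glo MT chemistry, with cells and reagent co-dispensed. Luminescence proportional to viable cell number was captured at intervals during 40 h compound exposure at 37 C.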

[14] = qHTS RealTime-Glo MT Cell Viability Assay in HepG2 cells - 24 hour (AID 1224867); further: nearly all actives have a fitted effect of over 50% in size
Procedure, shortened: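 HepG2 suspension premixed with RealTime-Glo reagents is plated at 600 cells per well and left 5 h at 37 C/5% CO2. Compounds in DMSO then go in, and bioluminescence reflecting viable cell number is recorded over 40 h.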

[15] = A CellTox Green Cytotoxicity Assay to monitor cytotoxicity in HEK293 cells - 24 hour (AID 1224875); further: series mostly up to about 77 µM; nearly all actives have a fitted effect of over 45% in size
Procedure, shortened: as §2
On the % scale 0 is the no-effect control and ±100 the full control effect.

Sequence of Thyrotropin receptor (Homo sapiens) (P16473 whole entry, looked up): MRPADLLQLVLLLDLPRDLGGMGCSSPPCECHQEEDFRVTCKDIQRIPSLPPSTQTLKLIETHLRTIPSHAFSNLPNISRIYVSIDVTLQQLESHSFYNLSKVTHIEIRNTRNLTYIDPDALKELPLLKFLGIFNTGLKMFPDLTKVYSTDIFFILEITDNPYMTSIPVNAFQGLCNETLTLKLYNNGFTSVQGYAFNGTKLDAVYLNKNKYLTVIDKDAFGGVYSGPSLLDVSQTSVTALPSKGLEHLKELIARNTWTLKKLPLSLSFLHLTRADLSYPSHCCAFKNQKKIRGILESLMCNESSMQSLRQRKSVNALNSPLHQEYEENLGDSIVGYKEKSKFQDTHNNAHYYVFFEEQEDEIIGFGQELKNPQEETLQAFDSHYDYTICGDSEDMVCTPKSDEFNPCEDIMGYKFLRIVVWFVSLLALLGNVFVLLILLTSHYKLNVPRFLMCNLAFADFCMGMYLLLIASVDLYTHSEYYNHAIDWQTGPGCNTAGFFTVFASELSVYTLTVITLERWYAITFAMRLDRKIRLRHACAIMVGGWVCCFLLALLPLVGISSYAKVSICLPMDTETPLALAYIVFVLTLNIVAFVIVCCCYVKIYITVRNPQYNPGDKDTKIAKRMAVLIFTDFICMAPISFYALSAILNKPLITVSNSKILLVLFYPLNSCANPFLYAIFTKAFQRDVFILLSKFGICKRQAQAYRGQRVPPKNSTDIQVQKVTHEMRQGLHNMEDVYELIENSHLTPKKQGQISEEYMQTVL

C=C(C)[C@@H]1CC=C(C)C(=O)C1
inactive: outcome [1] | outcome [2] | outcome [3] | outcome [4] | outcome [5] | outcome [6] | Potency [7] | Potency [8] | outcome [9] | Potency [10] | Potency [11] | outcome [12] | max response [13] -8.2%

CC(C)C1OCCN1CCOC(=O)NCCCCCCNC(=O)OCCN1CCOC1C(C)C (stereo not given)
inactive: outcome [1] | outcome [2] | outcome [3] | outcome [5] | outcome [6] | outcome [14] | Potency [7] | Potency [8] | outcome [9] | Potency [10] | Potency [11] | outcome [12] | max response [13] 1.59% | Potency [15]

CCc1occc(=O)c1O
inactive: outcome [1] | outcome [2] | outcome [3] | outcome [4] | outcome [5] | outcome [6] | outcome [14] | Potency [7] | outcome [9] | Potency [10] | Potency [11] | outcome [12] | max response [13] 3.56% | Potency [15]

CC(=O)O[Si](C)(OC(C)=O)OC(C)=O
inactive: outcome [1] | outcome [2] | outcome [3] | outcome [4] | outcome [5] | outcome [6] | outcome [14] | Potency [7] | outcome [9] | Potency [10] | Potency [11] | outcome [12] | max response [13] 7.61% | Potency [15]

CCO
inactive: outcome [1] | outcome [2] | outcome [4] | outcome [5] | outcome [6] | outcome [14] | Potency [7] | outcome [9] | Potency [10] | Potency [11] | max response [13] 0.927% | Potency [15]

COc1cc2c(cc1OC)CN(C(=O)[C@H](C)N[C@@H](CCc1ccccc1)C(=O)O)[C@H](C(=O)O)C2
inactive: outcome [1] | outcome [2] | outcome [3] | outcome [5] | outcome [6] | outcome [14] | Potency [7] | Potency [8] | outcome [9] | Potency [10] | Potency [11] | outcome [12] | max response [13] 2.78% | Potency [15]

CCN(CC)CCN
inactive: outcome [1] | outcome [2] | outcome [3] | outcome [4] | outcome [5] | outcome [6] | outcome [14] | Potency [7] | outcome [9] | Potency [10] | Potency [11] | outcome [12] | max response [13] 2.52% | Potency [15]

C=C(C)C1CC=C(C)C(=O)C1 (stereo not given)
inactive: outcome [1] | outcome [2] | outcome [5] | outcome [6] | outcome [14] | Potency [7] | Potency [8] | outcome [9] | Potency [10] | Potency [11] | outcome [12] | max response [13] 0.21% | Potency [15]

Cc1cc(-c2ccccc2)nnc1NCCN1CCOCC1
inactive: outcome [1] | outcome [2] | outcome [6] | outcome [14] | Potency [7] | Potency [8] | outcome [9] | Potency [10] | Potency [11] | outcome [12] | max response [13] -1.81% | Potency [15]

CC(=O)CCC1=C(C)CCCC1(C)C
inactive: outcome [1] | outcome [2] | outcome [3] | outcome [4] | outcome [6] | outcome [14] | Potency [7] | Potency [8] | outcome [9] | Potency [11] | outcome [12] | max response [13] -7.96%

O=C(O)CONC(=O)c1ccccc1
inactive: outcome [1] | outcome [2] | outcome [4] | outcome [5] | outcome [6] | outcome [14] | Potency [7] | outcome [9] | Potency [10] | Potency [11] | outcome [12] | max response [13] 1.73% | Potency [15]

CCC[C@@H]1C[C@@H](C(=O)N[C@@H]([C@H]2O[C@H](SC)[C@H](O)[C@@H](O)[C@H]2O)[C@@H](C)O)N(C)C1
inactive: outcome [1] | outcome [2] | outcome [3] | outcome [4] | outcome [6] | outcome [14] | Potency [7] | Potency [8] | outcome [9] | Potency [10] | Potency [11] | outcome [12] | max response [13] 0.684% | Potency [15]

CCCCCc1cccc(=O)o1
inactive: outcome [1] | outcome [2] | outcome [3] | outcome [4] | outcome [5] | Potency [7] | Potency [8] | outcome [9] | Potency [10] | Potency [11] | outcome [12] | max response [13] -0.0336%

C=Cc1ccc(C(C)(C)C)cc1
inactive: outcome [1] | outcome [2] | outcome [3] | outcome [4] | outcome [6] | outcome [14] | Potency [7] | outcome [9] | Potency [10] | Potency [11] | outcome [12] | max response [13] -0.639% | Potency [15]

CC(C)OC(=O)CCC(=O)OC(C)C
inactive: outcome [1] | outcome [2] | outcome [3] | outcome [4] | outcome [5] | outcome [6] | outcome [14] | Potency [7] | Potency [8] | outcome [9] | Potency [10] | Potency [11] | max response [13] 8.19% | Potency [15]

COC(=O)c1cccc(Cl)c1
inactive: outcome [1] | outcome [2] | outcome [3] | outcome [4] | outcome [14] | Potency [7] | Potency [8] | outcome [9] | Potency [10] | Potency [11] | outcome [12] | max response [13] 11% | Potency [15]

C[Si]1(C)O[Si](C)(C)O[Si](C)(C)O[Si](C)(C)O[Si](C)(C)O1
inactive: outcome [1] | outcome [2] | outcome [3] | outcome [5] | outcome [6] | outcome [14] | Potency [7] | Potency [8] | outcome [9] | Potency [10] | Potency [11] | outcome [12] | max response [13] 5.69% | Potency [15]
